{"source": "PubChem BioAssay AID1053133", "about": "(Broad Institute, 2014)", "note": "Screen size: about 89,000 compounds; about 10 (0.01%) were called active. Not shown: some 10% with an inconclusive outcome. No stated cut-off is given here; in the data, active means activity change below about -37% (passing the limit was not always enough); inconclusive means no clear call, values can overlap the other calls; tested in A549 cells. These entries were drawn from the full list."}
{"experiment": "Vaccinia orthopox stage-specific inhibition, primary screen, cell-based, single point (AID 1053133)", "settings": "Vaccinia-infected cells, mCherry/Venus stage reporter fluorescence, stronger effect = lower value, concentration not given here; activity change (Venus): measured here: Venus reporter, other viral stage", "units": {"activity change (Venus)": "%"}}
{"smiles": "COc1ccc(CN2[C@@H](CO)[C@@H]3c4ccccc4N(C(=O)Nc4ccccc4)C[C@@H]32)cc1", "activity change (Venus)": -11.3, "activity change (mCherry)": "-12.7% (inactive)"}
{"smiles": "CCS(=O)(=O)Nc1ccc2c(c1)C(=O)N(C)[C@H]1CC[C@H](CC(=O)NCc3ccccc3F)O[C@H]1CO2", "activity change (Venus)": 8.23, "activity change (mCherry)": "-6.34% (inactive)"}
{"smiles": "O=C(C[C@H]1C=C[C@H](NC(=O)CC2CC2)[C@@H](CO)O1)NCc1ccccc1", "activity change (Venus)": 4.6, "activity change (mCherry)": "4.83% (inactive)"}
{"smiles": "Cc1noc(C)c1NC(=O)N[C@@H]1CC[C@H](CCNC(=O)C2CCC2)O[C@@H]1CO", "activity change (Venus)": 3.06, "activity change (mCherry)": "-10.7% (inactive)"}
{"smiles": "CO[C@H]1CN(C)C(=O)c2ccc(NC(=O)C3CC3)cc2OC[C@@H](C)N(Cc2ccc(F)cc2)C[C@@H]1C", "activity change (Venus)": -14.9, "activity change (mCherry)": "-29.4% (inactive)"}
{"smiles": "CC(=O)N1[C@@H]2Cn3c(ccc(C4=CCCC4)c3=O)[C@H]1[C@@H](C(=O)NC1CCC1)[C@@H]2CO", "activity change (Venus)": 2.6, "activity change (mCherry)": "11.3% (inactive)"}
{"smiles": "O=C(Cc1cccnc1)N1CC(=O)N2[C@H](CO)[C@H](c3ccc(C#CC4CCCC4)cc3)[C@@H]2C1", "activity change (Venus)": -12.7, "activity change (mCherry)": "-12.6% (inactive)"}
{"smiles": "O=C(N[C@@H]1CC[C@H](CCn2cc(-c3ccccn3)nn2)O[C@@H]1CO)c1ccccc1", "activity change (Venus)": -0.983, "activity change (mCherry)": "0.892% (inactive)"}
{"smiles": "O=C(NC[C@H]1CC[C@H]2[C@H](CN2Cc2cccc(Cl)c2)O1)C1CC1", "activity change (Venus)": 6.08, "activity change (mCherry)": "4.96% (inactive)"}
{"smiles": "CN(C)C(=O)c1cccc(-c2ccc3c(c2)[C@@H]2[C@@H](CCN2Cc2nccs2)[C@@H](CO)N3)c1", "activity change (Venus)": -3.17, "activity change (mCherry)": "-14.5% (inactive)"}
{"smiles": "O=C(C[C@@H]1CC[C@@H]2[C@H](COC[C@H](O)CN2Cc2ccc(F)cc2)O1)NCc1ccncn1", "activity change (Venus)": 9.14, "activity change (mCherry)": "13.7% (inactive)"}
{"smiles": "CN1CCN(C(=O)C[C@H]2CC[C@H]3[C@@H](COC[C@H](O)CN3CC3CCCC3)O2)CC1", "activity change (Venus)": -10.7, "activity change (mCherry)": "-14.5% (inactive)"}
{"smiles": "CCCc1cn(CC[C@@H]2CC[C@@H](NC(=O)CCN3CCCCC3)[C@H](CO)O2)nn1", "activity change (Venus)": 6.3, "activity change (mCherry)": "4.68% (inactive)"}
{"smiles": "COc1ccc(-c2cn(CC[C@H]3CC[C@@H](NC(=O)CCN4CCCCC4)[C@H](CO)O3)nn2)cc1", "activity change (Venus)": 12, "activity change (mCherry)": "0.142% (inactive)"}
{"smiles": "N#C[C@@H]1[C@H](c2ccccc2-c2cccc(F)c2)[C@@H](CO)N1C(=O)CN1CCOCC1", "activity change (Venus)": 4.69, "activity change (mCherry)": "12.6% (inactive)"}
{"smiles": "CO[C@H]1CN(C)C(=O)c2ccc(NC(=O)c3ccccc3F)cc2OC[C@H](C)N(C(=O)c2ccccc2F)C[C@H]1C", "activity change (Venus)": 2.58, "activity change (mCherry)": "-1.92% (inactive)"}
{"smiles": "Cc1cc(C(=O)Nc2ccc3c(c2)C(=O)N(C)[C@@H]2CC[C@@H](CC(=O)NC4CCCC4)O[C@@H]2CO3)no1", "activity change (Venus)": 8.29, "activity change (mCherry)": "8.19% (inactive)"}
{"smiles": "O=C(C[C@@H]1CC[C@@H]2[C@H](COC[C@H](O)CN2C(=O)Nc2cccc(Cl)c2)O1)NCCCN1CCOCC1", "activity change (Venus)": 5.06, "activity change (mCherry)": "10% (inactive)"}
{"smiles": "CCC(=O)N1CCC2(CC1)CN(S(C)(=O)=O)[C@@H](CO)c1c2c2ccc(OC)cc2n1C", "activity change (Venus)": 7.75, "activity change (mCherry)": "14.3% (inactive)"}
{"smiles": "CC(C)CC#Cc1ccc2c(c1)O[C@H](CN(C)C(=O)Cc1cccnc1)[C@H](C)CN([C@@H](C)CO)S2(=O)=O", "activity change (Venus)": -21.5, "activity change (mCherry)": "-32.3% (inactive)"}
{"smiles": "O=C(Cc1ccccn1)N[C@H]1CC[C@H](CCn2cc(-c3ccc(F)cc3)nn2)O[C@H]1CO", "activity change (Venus)": 1.48, "activity change (mCherry)": "5.56% (inactive)"}
{"smiles": "NCC[C@@H]1CC[C@@H](NC(=O)C2CCCC2)[C@H](CO)O1", "activity change (Venus)": 0.29, "activity change (mCherry)": "-7.04% (inactive)"}
{"smiles": "COc1ccc(NC(=O)Nc2ccc3c(c2)C(=O)N([C@@H](C)CO)C[C@H](C)[C@H](CN(C)S(=O)(=O)c2ccccc2)OCCCC[C@@H](C)O3)cc1", "activity change (Venus)": -1.69, "activity change (mCherry)": "-0.413% (inactive)"}
{"smiles": "C[C@@H]1CN([C@H](C)CO)C(=O)c2cc(-c3ccccc3)cnc2O[C@H]1CN(C)C(=O)NC1CCCC1", "activity change (Venus)": -2.73, "activity change (mCherry)": "1.1% (inactive)"}
{"smiles": "CCC(=O)N1CCC2(CC1)CN(Cc1cc(F)ccc1F)[C@@H](CO)c1c2c2ccc(OC)cc2n1C", "activity change (Venus)": -2.18, "activity change (mCherry)": "15.8% (inactive)"}
{"smiles": "O=C(C[C@H]1CC[C@@H]2[C@H](COC[C@H](O)CN2C(=O)c2ccc3c(c2)OCO3)O1)NC1CCC1", "activity change (Venus)": 9.5, "activity change (mCherry)": "3.32% (inactive)"}
{"smiles": "O=C(Nc1ccccc1F)N[C@H]1CC[C@@H](CCNS(=O)(=O)c2ccc(F)cc2)O[C@@H]1CO", "activity change (Venus)": -12.7, "activity change (mCherry)": "-16.7% (inactive)"}
{"smiles": "O=C(C[C@H]1C=C[C@H](NC(=O)Nc2cc(F)ccc2F)[C@H](CO)O1)Nc1ccccc1", "activity change (Venus)": -0.0195, "activity change (mCherry)": "-4.16% (inactive)"}
{"smiles": "COc1ccc2c3c(n(C)c2c1)[C@@H](CO)N(C(=O)c1ccc(F)cc1)CC31CN(C(=O)c2ccc(F)cc2)C1", "activity change (Venus)": -9, "activity change (mCherry)": "-10.3% (inactive)"}
{"smiles": "COc1cccc(-c2ccc(CC[C@H]3O[C@H]4CC[C@@H](CO)O[C@H]4C[C@@H]3NS(C)(=O)=O)cc2)c1", "activity change (Venus)": -32, "activity change (mCherry)": "-32.8% (inactive)"}
{"smiles": "O=C(C[C@@H]1CC[C@H]2[C@@H](COC[C@H](O)CN2Cc2ccc(F)cc2)O1)N1CCc2ccccc2C1", "activity change (Venus)": -6.62, "activity change (mCherry)": "-6.87% (inactive)"}
{"smiles": "CN(C)CC(=O)N1[C@H](CO)[C@@H](c2ccc(-c3cccc(C(=O)N(C)C)c3)cc2)[C@@H]1C#N", "activity change (Venus)": -1.53, "activity change (mCherry)": "8.67% (inactive)"}
{"smiles": "O=C(c1ccncc1)N1C[C@H]2[C@@H](c3ccccc31)[C@H](CO)N2C(=O)Nc1ccc(F)cc1", "activity change (Venus)": 5.09, "activity change (mCherry)": "11% (inactive)"}
{"smiles": "COCC(=O)Nc1ccc2c(c1)C(=O)N(C)[C@@H]1CC[C@H](CC(=O)NCC3CC3)O[C@H]1CO2", "activity change (Venus)": 3.16, "activity change (mCherry)": "15.4% (inactive)"}
{"smiles": "O=C(c1ccncc1)N1C[C@H]2[C@@H](c3ccccc31)[C@H](CO)N2C(=O)c1ccccn1", "activity change (Venus)": 2.97, "activity change (mCherry)": "10.6% (inactive)"}
{"smiles": "COc1ccc2c3c([nH]c2c1)[C@@H](CO)N(Cc1ccccc1F)CC31CN(C(=O)C2CC2)C1", "activity change (Venus)": 19.6, "activity change (mCherry)": "12.9% (inactive)"}
{"smiles": "CCCN(C)C[C@@H]1Oc2ncc(-c3cccc(C(=O)N(C)C)c3)cc2C(=O)N([C@H](C)CO)C[C@@H]1C", "activity change (Venus)": 1.46, "activity change (mCherry)": "23.1% (inactive)"}
{"smiles": "C[C@@H]1CN([C@@H](C)CO)S(=O)(=O)c2ccc(-c3ccc(F)cc3)cc2O[C@@H]1CN(C)CC1CC1", "activity change (Venus)": -14.3, "activity change (mCherry)": "-33.2% (inactive)"}
